Inhibition data for one compound are collected here from PubChem BioAssay AID1788 (Vanderbilt High Throughput Screening Facility, 2009).

A short description of this assay: PubChem AID 1788. Particulars: MDS Pharma lead profiling panel, radioligand binding; GABAA central (rat), Flunitrazepam site; at 10 µM; hits give high values.

Structures are written as SMILES. A number with no mark means an inactive call. The rule behind the calls is not given here.

In general, inhibition refers to the change of the read-out against control, counted positive when it falls.

In the case of `CCOC(=O)N1CCC(NCCNC(=O)c2ccccc2C)CC1`, the inhibition is -12%.
